The record followed here is PubChem BioAssay (NCI).

The structures appear in SMILES notation. About 83,000 compounds went through this panel and 20% of them were active in at least one assay; those are over-represented in the sample as a whole.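 Each cell line was grown in a 96-well plate and treated with one concentration of compound for 48 hours. Values below 10 were considered active.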 A number with no mark means an inactive call. Calls of active or inactive are those of the source.

Common to all, as to test: NCI-60 one-dose screen, 48 h (100 = growth as untreated, 0 = no growth, -100 = all killed)
The subject of one test is HCT-15 colon. The following applies: 10 µM unless noted.
The test system of a further test is HT29 colon. The following applies: 10 µM unless noted.
The test system of a further test is SNB-75 CNS. The following applies: 10 µM unless noted.
A further test has as its system SNB-19 CNS. The following applies: 10 µM unless noted.
The next test deals with U251 CNS. The following applies: 10 µM unless noted.
A further test relates to PC-3 prostate. The following applies: 10 µM unless noted.
For a further test, the system named is SK-MEL-5 melanoma. The following applies: 10 µM unless noted.
Another test concerns UACC-62 melanoma. Conditions: 10 µM unless noted.
The subject of a further test is LOX IMVI melanoma. The following applies: 10 µM unless noted.
The test system of the next test is SK-MEL-28 melanoma. Conditions: 10 µM unless noted.
Another test has as its system SK-MEL-2 melanoma. The following applies: 10 µM unless noted.
For another test, the system named is EKVX NSCLC. Conditions: 10 µM unless noted.
For a further test, the system named is SN12C renal. Conditions: 10 µM unless noted.
Another test relates to UO-31 renal. Conditions: 10 µM unless noted.
A further test concerns TK-10 renal. Conditions: 10 µM unless noted.
In the next test the test system is ACHN renal. Conditions: 10 µM unless noted.
Another test has as its system CAKI-1 renal. The following applies: 10 µM unless noted.
Another test concerns A498 renal. The following applies: 10 µM.
In another test the test system is HL-60(TB) leukemia. The following applies: 10 µM unless noted.
The next test deals with CCRF-CEM leukemia. The following applies: 10 µM unless noted.

In the case of `O=C(CCl)c1ccc([N+](=O)[O-])o1`, the growth in the test with HCT-15 colon was -86.6% (active); in the test on HT29 colon, -14.3% (active); with SNB-75 CNS, 51.3%; with SNB-19 CNS it was 75.4%; in the test with U251 CNS, 7.98% (active); in the test with PC-3 prostate, -23.8% (active). For the same compound, the growth is 62.8% in the test on SK-MEL-5 melanoma; 33% in the test on UACC-62 melanoma; -81.8% (active) in the test on LOX IMVI melanoma; -64.6% (active) in the test on SK-MEL-28 melanoma; -7.05% (active) in the test on SK-MEL-2 melanoma; 96.2% in the test with EKVX NSCLC. Moreover, the growth in the test with SN12C renal is -38.1% (active); with UO-31 renal, -8.81% (active); in the test on TK-10 renal, -39.4% (active); in the test on ACHN renal it was -40.6% (active); in the test with CAKI-1 renal it was -95.1% (active); in the test on A498 renal, 101%. Further, the growth in the test with HL-60(TB) leukemia is -68.9% (active); in the test with CCRF-CEM leukemia, -74.9% (active).

Turning to `Cc1cc(N(CCCl)CCCl)ccc1C=Nc1ccccc1-c1ccccc1`, the growth is 79.4% in the test with HCT-15 colon; 89.3% in the test on HT29 colon; 66.1% in the test with SNB-75 CNS; 77.9% in the test with SNB-19 CNS; 63.3% with U251 CNS; 85.5% in the test on PC-3 prostate. The growth in the test with SK-MEL-5 melanoma was 85.7%; in the test with UACC-62 melanoma it was 6.46% (active); with LOX IMVI melanoma, 66.3%; in the test with SK-MEL-28 melanoma, 95.2%; in the test with SK-MEL-2 melanoma it was 115%; with EKVX NSCLC, 101%. For the same compound, the growth in the test with SN12C renal was 54.8%; in the test on UO-31 renal, 59.5%; with TK-10 renal, 88.2%; with ACHN renal, 34.4%; in the test with CAKI-1 renal, 27.6%; in the test on HL-60(TB) leukemia it was 48.4%. For the same compound, in the test with CCRF-CEM leukemia, the growth was 54.2%.

For the compound `O=[N+]([O-])/C=C\c1ccc(Cl)c(Cl)c1`, the growth in the test with HCT-15 colon is 26.1%; in the test on HT29 colon, -40.4% (active); in the test on SNB-75 CNS, 42%; in the test on SNB-19 CNS, 61.5%; with U251 CNS, 19.3%; in the test with PC-3 prostate, 70.1%. The growth is 56.3% with SK-MEL-5 melanoma; 58.9% with UACC-62 melanoma; -30.7% (active) in the test on LOX IMVI melanoma; 89.7% in the test with SK-MEL-28 melanoma; 84% in the test on SK-MEL-2 melanoma; 91.8% in the test with EKVX NSCLC. For the same compound, the growth was 77.5% in the test with SN12C renal; 35.4% in the test with UO-31 renal; 82.7% with TK-10 renal; 78.4% in the test with ACHN renal; 84.7% in the test with CAKI-1 renal; 34.6% with HL-60(TB) leukemia. Also, in the test with CCRF-CEM leukemia, the growth was 33.6%.

On to `COc1cccc2c1c(C(=O)C(=O)Nc1ccn[nH]1)cn2Cc1ccc(F)cc1`, for which the growth was 106% in the test on HCT-15 colon; 105% in the test with HT29 colon; 90.1% in the test with SNB-75 CNS; 107% in the test with SNB-19 CNS; 103% with U251 CNS; 98.3% in the test on PC-3 prostate. The growth was 106% with SK-MEL-5 melanoma; 92.1% in the test with UACC-62 melanoma; 103% in the test on LOX IMVI melanoma; 110% in the test with SK-MEL-28 melanoma; 93.8% in the test on SK-MEL-2 melanoma; 119% in the test with EKVX NSCLC. The growth in the test on SN12C renal is 100%; with UO-31 renal, 89%; in the test on TK-10 renal it was 51.7%; with ACHN renal it was 101%; with CAKI-1 renal, 46.7%; in the test on A498 renal, -72.9% (active). Besides, the growth in the test with HL-60(TB) leukemia is 115%; with CCRF-CEM leukemia, 93.2%.

Consider `Cc1cccc(N2CCN(C(C)C#N)CC2)c1` (centres undefined), for which the growth in the test with HCT-15 colon is 106%; in the test on HT29 colon, 105%; with SNB-75 CNS, 106%; in the test with SNB-19 CNS, 115%; with U251 CNS it was 103%; in the test with PC-3 prostate, 102%. The growth is 105% in the test on SK-MEL-5 melanoma; 111% in the test with UACC-62 melanoma; 94.7% with LOX IMVI melanoma; 114% in the test with SK-MEL-28 melanoma; 104% with SK-MEL-2 melanoma; 100% with EKVX NSCLC. Besides, the growth in the test on SN12C renal was 103%; in the test with UO-31 renal, 84%; in the test on TK-10 renal, 119%; with ACHN renal, 104%; in the test with CAKI-1 renal, 95%; in the test on HL-60(TB) leukemia it was 94.2%. The growth in the test on CCRF-CEM leukemia is 107%.

Turning to `Nc1c(F)cc(-c2nc3cc(F)ccc3[se]2)cc1Br`, the growth with HCT-15 colon is 18.5%; with HT29 colon, 5.05% (active); with SNB-75 CNS it was 73.4%; with SNB-19 CNS, 94.5%; with U251 CNS, 87.5%; with PC-3 prostate, 66.4%. Further, the growth was 50% in the test on SK-MEL-5 melanoma; 47.5% in the test on UACC-62 melanoma; 90.1% with LOX IMVI melanoma; 106% with SK-MEL-28 melanoma; 90.5% with SK-MEL-2 melanoma; 32.7% in the test with EKVX NSCLC. Besides, the growth in the test on SN12C renal is 88.1%; with UO-31 renal, 60.1%; with TK-10 renal it was -4.6% (active); with ACHN renal, 27.5%; in the test on A498 renal, 31.4%; with HL-60(TB) leukemia it was 95.9%.

Take `Cc1cc(C)cc(Nc2nc3c(s2)CC[C@@]2(C)C3=CC[C@@H]3[C@@H]2CC[C@]2(C)C(=O)CC[C@@H]32)c1`: the growth in the test with HCT-15 colon is 19.1%; with HT29 colon, 12.3%; in the test with SNB-75 CNS it was 70.5%; with SNB-19 CNS, 60.1%; with U251 CNS it was 46.6%; in the test with PC-3 prostate, 33.1%. Also, the growth in the test on SK-MEL-5 melanoma is 91.6%; in the test on UACC-62 melanoma, 52.9%; in the test on LOX IMVI melanoma it was 4.43% (active); in the test on SK-MEL-28 melanoma, 59.1%; with SK-MEL-2 melanoma, 54.9%; with EKVX NSCLC, 89.4%. Also, the growth in the test on SN12C renal is 54.2%; in the test with UO-31 renal it was 59.4%; with TK-10 renal it was 77.6%; in the test on ACHN renal it was 63.4%; with CAKI-1 renal it was 47.4%; in the test with A498 renal, 78%. Further, the growth is 57.6% in the test on HL-60(TB) leukemia and 3.37% (active) in the test with CCRF-CEM leukemia.

Turning to `COC(=O)[C@H](C[C@H](Cc1ccccc1)NC(=O)c1csc([C@@H](C[C@H](C(C)C)N(C)C(=O)[C@@H](NC(=O)[C@H]2CCCCN2C)C(C)C)OC(C)=O)n1)NC(=O)OCc1ccccc1`, the growth was 13.6% [8.5 µM] in the test on HCT-15 colon; -2.9% [8.5 µM] (active) in the test on HT29 colon; 22.7% [8.5 µM] with SNB-75 CNS; 16.3% [8.5 µM] in the test with SNB-19 CNS; 14.6% [8.5 µM] in the test with U251 CNS; 32.4% [8.5 µM] with PC-3 prostate. The growth in the test with SK-MEL-5 melanoma was -13.3% [8.5 µM] (active); in the test with UACC-62 melanoma, 23.8% [8.5 µM]; in the test on LOX IMVI melanoma, 13.8% [8.5 µM]; with SK-MEL-28 melanoma, -69.7% [8.5 µM] (active); with SK-MEL-2 melanoma it was 5.82% [8.5 µM] (active); in the test with EKVX NSCLC, 54.7% [8.5 µM]. The growth is 9.35% [8.5 µM] (active) in the test with SN12C renal; 32.3% [8.5 µM] with UO-31 renal; 44.2% [8.5 µM] with TK-10 renal; 13.5% [8.5 µM] in the test on ACHN renal; 34.9% [8.5 µM] in the test with CAKI-1 renal; -30.3% [8.5 µM] (active) in the test with HL-60(TB) leukemia. Further, in the test on CCRF-CEM leukemia, the growth was 6.6% [8.5 µM] (active).
